PubChem BioAssay (NCI)
Where “and” joins values, the source holds several entries; their conditions need not be identical. Equal values may be shown once. The panel holds about 83,000 compounds, 20% with a hit somewhere; the sample as a whole holds those more often.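 In brief: 96-well plates, 48 h treatment, single concentration, percent growth endpoint.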 A number with no mark means an inactive call. Calls of active or inactive are those of the source. The calls were made as follows: active = growth percent below 10; inactive = the rest.

tested on: MDA-MB-468 breast; assay: NCI-60 one-dose screen, 48 h (100 = growth as untreated, 0 = no growth, -100 = all killed); settings: 10 µM unless noted

| SMILES | growth |
| --- | --- |
| CCc1ncnc2c1ccn2C(C)c1ccc(OC)c(F)c1 (stereo not given) | -1.21% (active) |
| Cc1cc(Cl)nc(N(CCCNc2ccnc3cc(Cl)ccc23)Cc2cccs2)n1 | -30.1% (active) |
| Cc1cnc(NC(=O)Nc2cc(Br)c(C)cc2OC[C@@H]2CNCCO2)cn1 | -26.7% (active) |
| COc1c(/C(C)=N/N=c2sc(C(C)=O)nn2-c2ccc(Cl)cc2)c(Oc2ccccc2)c(OC)c2occc12 | 106% and 98.8% |
| CN1CCN(Cc2ccc(NC(=O)c3cncc(C#Cc4ncc5ccccn45)c3)cc2C(F)(F)F)CC1 | 36.5% |
| CC(=O)OCC(=O)O[C@@H]1C[C@]2(C(C)C)O[C@@]1(C)[C@@H]1CC[C@@H](C)[C@H]1[C@@H]2OC(=O)/C=C/c1ccccc1 | 83.7% |
| C#CCOc1cccc(-c2ncc3cc(NC(=O)CCl)ccc3n2)c1 | -60.6% (active) |
| COc1cc(/C=C/C(=O)Nc2cccnc2Nc2cc(OC)c(OC)c(OC)c2)cc(OC)c1OC | 99.8% |
| COC(=O)[C@H](C)NC(=O)[C@@H]1CCCN1C(=O)CNC(=O)[C@H](C)N | 98.7% |
| CC1(C)CC[C@]2(CO)CC[C@]3(C)C(=CC[C@@H]4[C@@]5(C)CC[C@H](NCO)C(C)(C)[C@@H]5CC[C@]43C)[C@@H]2C1 | -70.1% (active) |
| COc1c(Cl)cc(Cl)c2ccc(C=C3C(=O)NC(=S)NC3=O)nc12 | 108% |
| Cc1c(-c2ccc(C3CCCCC3)cc2)nc2ccc(F)cc2c1C(=O)O | 74.4% |
| CC(=O)c1cc2ccccc2o1 | 109% |
| O=C1CC2C=CCN2C=C1NC(=O)C1CCCCC1 (stereo not given) | 96.2% |
| N#Cc1ccc(NC(=O)Nc2ccc(Cc3ccc(NC(=O)Nc4ccc(C#N)cc4)cc3)cc2)cc1 | -7.75% (active) |
| C=C1CC2(OC1=O)C(=O)N(C)c1ccc(I)cc12 (stereo not given) | -79.2% (active) |
| CCNc1nc(S(=O)(=O)CC)nc2ccccc12 | 76.4% |
| CCCCCN1CCN(C(CC(=O)c2ccccc2)C(=O)c2ccccc2)CC1 (stereo not given) | 103% |
| CCCCCC(=O)OCc1ccc(Cl)c(Cl)c1 | 123% |
| O=C1Nc2ccc(Cl)cc2/C1=C/c1ccc[nH]1 | -19.6% (active) |

| SMILES | growth |
| --- | --- |
| Nc1ncc(-c2cnn(C3CCNCC3)c2)cc1-c1nc2ccccc2o1 | -29.1% (active) |
| COc1ccc2cc(-c3ccc(-c4ccc(C(=N)N)s4)s3)ccc2c1 | -51.7% (active) |
| Nc1ccc(C(=O)CSc2nc3ccccc3[nH]2)cc1 | 93.2% |
| CC(=O)c1c(C)[nH]c(-c2nc3ccc(N4CCN(C)CC4)cc3[nH]2)c1-c1ccccc1 | 24.1% |
| C#Cc1ccc(-n2c(/C=C/c3ccc(C(F)(F)F)cc3)nc3ncccc3c2=O)cc1 | -9.87% (active) |
| CC(=O)Nc1cccc(Nc2nc(N[C@@H](C)c3ccccc3)c3ccccc3n2)c1 | -39.8% (active) |
| O=C(Nc1ncc(Cc2cccc(C(F)(F)F)c2)s1)C1COc2ccccc2O1 (stereo not given) | 77.4% |
| O=C(c1nc2ccccc2[nH]1)C1C(c2cccc([N+](=O)[O-])c2)C2CC3CCCCC3N2[C@@]12C(=O)Nc1cc(Cl)ccc12 (stereo not given in full) | 1.53% (active) |
| COc1cc(OC)c(C(=O)/C=C/c2ccc(C(F)(F)F)cc2)c(OC)c1 | 46.3% |
| Oc1ccc(-c2nc3ccc(/C(=N\N=C\c4ccc(Cl)cc4)c4ccccc4)cc3[nH]2)cc1 | 79.5% |
| COc1ccc(/C=C2\Oc3cc(C)c(Cl)cc3C2=O)cc1OC | 110% |
| O=C(NC1CCCCC1)c1ccc(Cl)cc1 | 104% |
| CN1CCN(c2ccc(/C=N/n3cnc4oc(-c5ccccc5)cc4c3=N)cc2)CC1 | 97.6% |
| COC(=O)c1[nH]nc2c1C1(C(=O)N(C)c3ccccc31)C(C#N)=C(N)O2 (stereo not given) | 97.5% |
| COc1c(N)c2c(c([N+](=O)[O-])c1OC)C(=O)OC2 | 107% |
| c1csc(-c2c3ccc(=[N+]4CCCCC4)cc-3oc3cc(N4CCCCC4)ccc23)c1 | -90% (active) |
| O=C(/C=C/c1ccccc1)c1c[nH]c2ccccc2c1=O | -52.7% (active) |
| Cc1cc(N2CCN(CCNc3ccnc4cc(Cl)ccc34)CC2)nc(N2CCOCC2)n1 | 24.3% |
| CN(C)c1ccc(O)c2c1CC1CC3C(N(C)C)C(=O)C(C(N)=O)=C(O)C3(O)C(=O)C1=C2O (stereo not given) | 36.7% |
| CNC(=O)c1ccccc1CC1(O)c2ccccc2Oc2ccccc21 | 42.9% |
